# In PubChem BioAssay (NCI):
# Compounds without any hit were thinned out: in the full panel of roughly 79,000, 15% have a hit. Values without a mark were called inactive. Activity calls are given as the source filed them. Rule as the data show it: active = growth inhibition above about 70%; inactive = the rest.
# Legend:
# [1] = NCI Yeast Anticancer Drug Screen. Data for the wt1 strain (AID 149);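 also: 0% = growth of vehicle-treated wt1 cultures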; conditions: S. cerevisiae wt1 strain (SPY 50644) growth inhibition, hits give high values
# Method in brief: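 Using yeast strain wt1, compound-induced growth inhibition was determined against vehicle-treated cultures.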
# [2] = NCI Yeast Anticancer Drug Screen. Data for the rad50EPP+ strain (AID 151);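 also: 0% = growth of vehicle-treated control cultures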; conditions: S. cerevisiae rad50 mutant strain, hits give high values
# Method in brief: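 Compounds were applied to the rad50EPP+ yeast strain, which bears a defined DNA repair alteration, and growth inhibition was determined relative to vehicle-treated cultures.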
# [3] = NCI Yeast Anticancer Drug Screen. Data for the mgt1 strain (AID 153); conditions: S. cerevisiae mgt1 mutant growth inhibition, hits give high values
# Method in brief: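 Strain: mgt1 yeast, one of a set carrying defined DNA damage repair or cell cycle control alterations. Compound-treated growth compared with vehicle.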
# [4] = NCI Yeast Anticancer Drug Screen. Data for the rad50 strain (AID 155);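 also: 0% = growth of vehicle-only cultures of the same strain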; conditions: S. cerevisiae rad50 strain growth inhibition, hits give high values
# Method in brief: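 Relative growth inhibition (compound vs vehicle) was measured in yeast with a defined repair-gene alteration.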
# [5] = NCI Yeast Anticancer Drug Screen. Data for the mec2-1 strain (AID 157); conditions: S. cerevisiae mec2-1 strain, hits give high values
# Method in brief: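 Strain: mec2-1 (DNA repair/cell cycle alteration). Compound exposure, then growth measured; inhibition expressed relative to vehicle.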
# [6] = NCI Yeast Anticancer Drug Screen. Data for the rad14 strain (AID 159);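 also: 0% = growth of vehicle-treated control cultures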; conditions: S. cerevisiae rad14 strain growth inhibition, hits give high values
# Method in brief: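 Screen for anticancer potential: a yeast strain altered in DNA damage repair is grown with compound, and reduced growth is quantified against vehicle controls.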
# [7] = NCI Yeast Anticancer Drug Screen. Data for the sgs1 mgt1 strain (AID 161);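 also: 0% = growth of cultures given vehicle only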; conditions: S. cerevisiae sgs1 mgt1 strain, hits give high values
# Method in brief: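 Test agents were incubated with a DNA-repair-mutant yeast strain. Growth was then read and compared against vehicle-treated controls.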
# [8] = NCI Yeast Anticancer Drug Screen. Data for the CLN2oe strain (AID 163);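 also: 0% = growth of vehicle-only control cultures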; conditions: S. cerevisiae CLN2oe strain, hits give high values
# Method in brief: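 Growth of a genetically modified yeast strain is measured after compound exposure and compared with cultures given vehicle alone.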
# [9] = NCI Yeast Anticancer Drug Screen. Data for the cln2 rad14 strain (AID 165);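 also: 0% = growth equal to vehicle treated cultures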; conditions: S. cerevisiae cln2 rad14 strain, hits give high values
# Method in brief: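 Compounds are applied to the cln2 rad14 yeast strain, and growth is then compared with that of vehicle-treated cultures to give inhibition.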
# [10] = NCI Yeast Anticancer Drug Screen. Data for the bub3 strain (AID 167); conditions: S. cerevisiae bub3 mutant strain, hits give high values
# Method in brief: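 Screening used yeast with an engineered genetic alteration affecting cell cycle control. Compound-exposed cultures were compared with vehicle cultures, and reduced growth was taken as inhibition.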
# [11] = NCI Yeast Anticancer Drug Screen. Data for the wt2 strain (AID 169);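 also: 0% = growth of vehicle-treated yeast cultures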; conditions: S. cerevisiae wt2 strain growth inhibition, hits give high values
# Method in brief: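 This strain belongs to a panel of yeast strains with defined genetic alterations in DNA damage repair or cell cycle control. Compounds are applied, and growth inhibition is measured against vehicle-treated cultures.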
# [12] = NCI Yeast Anticancer Drug Screen. Data for the mlh1 strain (AID 171);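 also: 0% = growth of vehicle-treated control cultures of the same strain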; conditions: S. cerevisiae mlh1 strain growth inhibition, hits give high values
# Method in brief: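 Growth of the mutant yeast strain after compound exposure, expressed as inhibition relative to vehicle-only controls.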
# [13] = NCI Yeast Anticancer Drug Screen. Data for the sgs1 strain (AID 173);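 also: 0% = growth of vehicle-only control cultures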; conditions: S. cerevisiae sgs1 mutant, hits give high values
# Method in brief: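 Growth of a yeast strain bearing a defined genetic alteration is measured after compound treatment. Inhibition is expressed relative to vehicle-only controls.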
# [14] = NCI Yeast Anticancer Drug Screen. Data for the mlh1 rad18 strain (AID 175); conditions: S. cerevisiae mlh1 rad18 strain growth inhibition, hits give high values
# Method in brief: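 Read-out is yeast growth inhibition, calculated against vehicle-only controls. The compound was applied to a strain engineered with DNA damage repair alterations.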
# [15] = NCI Yeast Anticancer Drug Screen. Data for the rad18 strain (AID 177); conditions: S. cerevisiae rad18 mutant growth inhibition, hits give high values
# Method in brief: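 Growth of the mutant yeast strain after compound exposure, normalised to vehicle-only cultures.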
# [16] = at 5.0 µM (retest, dose inferred, filed as 0.5)
# [17] = at 50.0 µM (retest, dose inferred, filed as 5.0)
smiles,measurement,setting,value
O=C(NC(N1CCN(c2cc3c(cc2F)c(=O)c(C(=O)O)cn3C2CC2)CC1)(C(F)(F)F)C(F)(F)F)c1ccccc1,growth inhibition,[1]; at 1.2 µM,-2%
same,growth inhibition,[1]; at 3.7 µM,-3%
same,growth inhibition,[1]; at 11.0 µM,-1%
same,growth inhibition,[1]; at 33.0 µM,8%
same,growth inhibition,[1]; at 100.0 µM,40%
same,growth inhibition,[2]; at 1.2 µM,-2%
same,growth inhibition,[2]; at 3.7 µM,-1%
same,growth inhibition,[2]; at 11.0 µM,4%
same,growth inhibition,[2]; at 33.0 µM,27%
same,growth inhibition,[2]; at 100.0 µM,40%
same,growth inhibition,[3]; at 1.2 µM,-1%
same,growth inhibition,[3]; at 3.7 µM,-2%
same,growth inhibition,[3]; at 11.0 µM,-2%
same,growth inhibition,[3]; at 33.0 µM,6%
same,growth inhibition,[3]; at 100.0 µM,42%
same,growth inhibition,[4]; at 1.2 µM,-1%
same,growth inhibition,[4]; at 3.7 µM,5%
same,growth inhibition,[4]; [16],-1%
same,growth inhibition,[4]; at 11.0 µM,19%
same,growth inhibition,[4]; at 33.0 µM,88% (active)
same,growth inhibition,[4]; [17],96% (active)
same,growth inhibition,[4]; at 50.0 µM,46.8%
same,growth inhibition,[4]; at 100.0 µM,91% (active)
same,growth inhibition,[5]; at 1.2 µM,-2%
same,growth inhibition,[5]; at 3.7 µM,-3%
same,growth inhibition,[5]; [16],3%
same,growth inhibition,[5]; at 11.0 µM,0%
same,growth inhibition,[5]; at 33.0 µM,35%
same,growth inhibition,[5]; [17],35%
same,growth inhibition,[5]; at 50.0 µM,-19.2%
same,growth inhibition,[5]; at 100.0 µM,67%
same,growth inhibition,[6]; at 1.2 µM,-2%
same,growth inhibition,[6]; at 3.7 µM,-1%
same,growth inhibition,[6]; at 11.0 µM,2%
same,growth inhibition,[6]; at 33.0 µM,19%
same,growth inhibition,[6]; at 100.0 µM,44%
same,growth inhibition,[7]; [16],4%
same,growth inhibition,[7]; [17],25%
same,growth inhibition,[7]; at 50.0 µM,11.2%
same,growth inhibition,[8]; at 1.2 µM,2%
same,growth inhibition,[8]; at 3.7 µM,0%
same,growth inhibition,[8]; at 11.0 µM,1%
same,growth inhibition,[8]; at 33.0 µM,15%
same,growth inhibition,[8]; at 100.0 µM,58%
same,growth inhibition,[9]; [16],-3%
same,growth inhibition,[9]; [17],20%
same,growth inhibition,[9]; at 50.0 µM,33.9%
same,growth inhibition,[10]; at 1.2 µM,0%
same,growth inhibition,[10]; at 3.7 µM,-1%
same,growth inhibition,[10]; [16],-7%
same,growth inhibition,[10]; at 11.0 µM,1%
same,growth inhibition,[10]; at 33.0 µM,2%
same,growth inhibition,[10]; [17],6%
same,growth inhibition,[10]; at 50.0 µM,-13.9%
same,growth inhibition,[10]; at 100.0 µM,48%
same,growth inhibition,[11]; at 1.2 µM,-2%
same,growth inhibition,[11]; at 3.7 µM,-2%
same,growth inhibition,[11]; at 11.0 µM,-1%
same,growth inhibition,[11]; at 33.0 µM,9%
same,growth inhibition,[11]; at 100.0 µM,34%
same,growth inhibition,[12]; at 1.2 µM,-4%
same,growth inhibition,[12]; at 3.7 µM,-2%
same,growth inhibition,[12]; at 11.0 µM,0%
same,growth inhibition,[12]; at 33.0 µM,11%
same,growth inhibition,[12]; at 100.0 µM,39%
same,growth inhibition,[13]; at 1.2 µM,-3%
same,growth inhibition,[13]; at 3.7 µM,-2%
same,growth inhibition,[13]; at 11.0 µM,1%
same,growth inhibition,[13]; at 33.0 µM,29%
same,growth inhibition,[13]; at 100.0 µM,58%
same,growth inhibition,[14]; [16],-5%
same,growth inhibition,[14]; [17],80% (active)
same,growth inhibition,[14]; at 50.0 µM,-1.3%
same,growth inhibition,[15]; at 1.2 µM,-3%
same,growth inhibition,[15]; at 3.7 µM,-2%
same,growth inhibition,[15]; at 11.0 µM,-1%
same,growth inhibition,[15]; at 33.0 µM,20%
same,growth inhibition,[15]; at 100.0 µM,52%
CC(=O)/C=C/c1cccc([N+](=O)[O-])c1,growth inhibition,[1]; at 1.2 µM,1%
same,growth inhibition,[1]; at 3.7 µM,4%
same,growth inhibition,[1]; at 11.0 µM,8%
same,growth inhibition,[1]; at 33.0 µM,16%
same,growth inhibition,[1]; at 100.0 µM,68%
same,growth inhibition,[2]; at 1.2 µM,3%
same,growth inhibition,[2]; at 3.7 µM,7%
same,growth inhibition,[2]; at 11.0 µM,29%
same,growth inhibition,[2]; at 33.0 µM,81% (active)
same,growth inhibition,[2]; at 100.0 µM,98% (active)
same,growth inhibition,[3]; at 1.2 µM,1%
same,growth inhibition,[3]; at 3.7 µM,2%
same,growth inhibition,[3]; at 11.0 µM,7%
same,growth inhibition,[3]; at 33.0 µM,48%
same,growth inhibition,[3]; at 100.0 µM,94% (active)
same,growth inhibition,[4]; at 1.2 µM,0%
same,growth inhibition,[4]; at 3.7 µM,3%
same,growth inhibition,[4]; [16],-4%
same,growth inhibition,[4]; at 11.0 µM,8%
same,growth inhibition,[4]; at 33.0 µM,20%
same,growth inhibition,[4]; [17],84% (active)
same,growth inhibition,[4]; at 50.0 µM,82% (active)
same,growth inhibition,[4]; at 100.0 µM,89% (active)
same,growth inhibition,[5]; at 1.2 µM,0%
same,growth inhibition,[5]; at 3.7 µM,2%
same,growth inhibition,[5]; [16],2%
same,growth inhibition,[5]; at 11.0 µM,3%
same,growth inhibition,[5]; at 33.0 µM,29%
same,growth inhibition,[5]; [17],56%
same,growth inhibition,[5]; at 50.0 µM,51%
same,growth inhibition,[5]; at 100.0 µM,95% (active)
same,growth inhibition,[6]; at 1.2 µM,-2%
same,growth inhibition,[6]; at 3.7 µM,0%
same,growth inhibition,[6]; at 11.0 µM,7%
same,growth inhibition,[6]; at 33.0 µM,21%
same,growth inhibition,[6]; at 100.0 µM,91% (active)
same,growth inhibition,[7]; [16],-3%
same,growth inhibition,[7]; [17],85% (active)
same,growth inhibition,[7]; at 50.0 µM,48%
same,growth inhibition,[8]; at 1.2 µM,-2%
same,growth inhibition,[8]; at 3.7 µM,-2%
same,growth inhibition,[8]; at 11.0 µM,1%
same,growth inhibition,[8]; at 33.0 µM,6%
same,growth inhibition,[8]; at 100.0 µM,44%
same,growth inhibition,[9]; [16],5%
same,growth inhibition,[9]; [17],4%
same,growth inhibition,[9]; at 50.0 µM,6.15%
same,growth inhibition,[10]; at 1.2 µM,-4%
same,growth inhibition,[10]; at 3.7 µM,-5%
same,growth inhibition,[10]; [16],31%
same,growth inhibition,[10]; at 11.0 µM,-2%
same,growth inhibition,[10]; at 33.0 µM,28%
same,growth inhibition,[10]; [17],89% (active)
same,growth inhibition,[10]; at 50.0 µM,72.4% (active)
same,growth inhibition,[10]; at 100.0 µM,91% (active)
same,growth inhibition,[11]; at 1.2 µM,1%
same,growth inhibition,[11]; at 3.7 µM,4%
same,growth inhibition,[11]; at 11.0 µM,10%
same,growth inhibition,[11]; at 33.0 µM,28%
same,growth inhibition,[11]; at 100.0 µM,88% (active)
same,growth inhibition,[12]; at 1.2 µM,2%
same,growth inhibition,[12]; at 3.7 µM,1%
same,growth inhibition,[12]; at 11.0 µM,10%
same,growth inhibition,[12]; at 33.0 µM,32%
same,growth inhibition,[12]; at 100.0 µM,95% (active)
same,growth inhibition,[13]; at 1.2 µM,1%
same,growth inhibition,[13]; at 3.7 µM,7%
same,growth inhibition,[13]; at 11.0 µM,15%
same,growth inhibition,[13]; at 33.0 µM,50%
same,growth inhibition,[13]; at 100.0 µM,95% (active)
same,growth inhibition,[14]; [16],12%
same,growth inhibition,[14]; [17],94% (active)
same,growth inhibition,[14]; at 50.0 µM,81.7% (active)
